# The list is not random: actives were taken first. Their share in the collection is about 3.2%.
# AmpC no deterg = blocks E. coli AmpC beta-lactamase in detergent-free assay. P00811. AmpC nitrocefin hydrolysis, absorbance 480 nm, 0.0001% Triton. Potency, µM (doses to about 57.1 µM), without a hit: at the top dose activity change, negative = inhibition, usual class: inhibitors. hit rate 0.52% among 330,000. AID 485341;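 also: plate controls were no compound for no effect and no enzyme for full effect; nearly all actives have a fitted effect of over 20% in size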
# Target sequence (P00811 whole entry, looked up): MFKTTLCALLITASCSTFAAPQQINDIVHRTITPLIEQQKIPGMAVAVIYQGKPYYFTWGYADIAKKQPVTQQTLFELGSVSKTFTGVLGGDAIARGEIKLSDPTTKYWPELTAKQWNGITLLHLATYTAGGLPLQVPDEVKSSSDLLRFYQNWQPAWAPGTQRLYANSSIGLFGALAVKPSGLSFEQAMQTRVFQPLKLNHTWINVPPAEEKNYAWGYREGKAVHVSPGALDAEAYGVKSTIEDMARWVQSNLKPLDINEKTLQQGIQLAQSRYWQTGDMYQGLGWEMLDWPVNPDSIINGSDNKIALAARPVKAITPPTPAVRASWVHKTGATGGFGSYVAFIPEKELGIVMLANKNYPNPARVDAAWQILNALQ
#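 AmpC (5.3 nM in the dispensed reagent) in 20 mM phosphate pH 7.0 with 0.01% (detergent screen) or 0.0001% Triton X-100 was preincubated with compounds for 15 min at room temperature. Nitrocefin was then added from an 800 uM solution, and hydrolysis was followed at 480 nm.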
# AMA1-RON2 inh = disrupts binding of P. falciparum AMA1 to RON2 | AlphaScreen AMA1-biotinylated RON2 peptide binding | Potency, µM (highest dose often 58.2 µM), for inactives: top-dose activity change, negative = inhibition, hits mostly inhibitors | hit rate 0.2% among 360,000;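 also: 0% = vehicle wells and -100% = peptide control; nearly all actives have a fitted effect of over 45% in size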
#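 AMA1 (3D7) with his tag at 25 nM final met compounds first, then biotinylated RON2 peptide at 25 nM; detection used donor plus acceptor beads, 10 µg/mL apiece, read by AlphaScreen after 30 min at room temperature.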
# RE007 growth inh = less growth of the S. pombe RE007 Vpr strain; S. pombe RE007 Vpr strain, BacTiter-Glo ATP luminescence, 24 h; Potency, µM (top dose mostly 92.2 µM), without a hit: at the highest dose activity change, negative = less growth, usual class: inhibitors; hit rate 0.21% among 360,000; AID 651644; active = well fitted falling curve with a large enough effect; inconclusive = small, poorly fitted or top-dose-only effect; inactive = no such curve, though single readings can be large or run the other way; also: nearly all actives have a fitted effect of over 50% in size
#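 Fission yeast RE007 carrying one integrated HIV-1 vpr copy, seeded at OD 0.01 in PMG+AL medium with 23 nL pinned compound. Grown 24 h at 30 degrees; viability read by BacTiter-Glo luminescence after 5 min.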
# Sm TGR inh = inhibitors of Schistosoma mansoni thioredoxin glutathione reductase; hit rate 3% among 360,000; Q962Y6; Potency, µM (doses to about 114 µM), inactives show at the highest dose activity change, negative = inhibition, actives largely listed as inhibitors; purified TGR, DTNB reduction, TNB absorbance 405 nm; AID 485364; also: nearly all actives have a fitted effect of over 60% in size
#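 TGR 20 nM + NADPH 100 uM (dispensed conc.), cpd preinc 15 min RT; start with NADPH (500 uM addition) then DTNB (15 mM addition). Kinetic TNB absorbance, 405 nm filter. Four-parameter Hill fit across titration.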
# AmpC inh detg = AmpC beta-lactamase inhibition with detergent present; P00811; AmpC hydrolysis of nitrocefin, absorbance 480 nm, 0.01% Triton; Potency, µM (titrated, usually from 114 µM), for inactives: top-dose activity change, negative = inhibition, actives largely listed as inhibitors; hit rate 0.041% among 370,000;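 also: 0% = no-compound wells and -100% = no-enzyme wells; nearly all actives have a fitted effect of over 25% in size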
#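 20 mM phosphate pH 7.0 + 0.01% (detergent screen) or 0.0001% Triton X-100; 5.3 nM AmpC reagent; cpd preinc 15 min RT; nitrocefin (800 uM stock) to start; A480 q20 s × 4 min; Activity was normalised to no-enzyme and no-compound control wells.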
# Starred values were filed as active, the others as inactive; ? = inconclusive; nt = no result given; [ ] = dose if it differs, or a comment. Unless noted, calls follow the shape of the dose curve; as a rule, active = well fitted curve in the direction sought with a large enough effect; inconclusive = small, poorly fitted or top-dose-only effect, or another doubt; inactive = no such curve, though single readings can be large; an effect the other way counts as inactive or inconclusive. Unless noted, % is scaled to controls: 0 for no effect and ±100 for the full control effect; potency is read from the fitted curve at half-maximal effect.
SMILES,AmpC no deterg,AMA1-RON2 inh,RE007 growth inh,Sm TGR inh,AmpC inh detg
CN(C)c1cccc(C(=O)OCC(=O)NCc2ccco2)c1,-17%,-23%,-15%,-30%,?
COC(=O)c1ccc(N2C(=O)CC(N3CCC(O)(c4ccc(Br)cc4)CC3)C2=O)cc1 (stereo not given),53%,10%,35µM*,45µM*,1%
COc1ccc(C(=O)N2CCc3cc(OC)c(OC)cc3C2COc2ccccc2OC)cc1 (stereo not given),nt,nt,nt,20%,5%
COc1ccc(C2CC(=O)Oc3c(C(CCN4CCCC(C)C4)c4ccc(N(C)C)cc4)c(OC)cc(OC)c32)cc1 (stereo not given),182%,18µM*,13%,-11%,-3%
N#Cc1ccc2c(c1)C[C@]1(c3ccsc3)OC3=C(C(=O)OC4(CCCCC4)C3)C2O1,-25%[11.4 µM],nt,nt,?,?
CS(=O)(=O)c1ccc(C(=O)OCC(=O)NC(=O)C2CCCCC2)cc1[N+](=O)[O-],-7%,-21%,-9%,7.1µM*,?
C#CCSc1nnc(CSc2nc3ccccc3s2)n1-c1ccccc1,-14%,1%,14%,50µM*,5%
CC(C)N(CC#CC(O)(c1ccccc1)c1ccccc1)C(C)C,31%,1%,-9%,40µM*,-8%
CCOc1ccc(CCNC(=O)c2cc(=O)[nH]c3ccc(S(=O)(=O)N4CCCCC4C)cc23)cc1OCC (stereo not given),nt,nt,nt,6%,4%
Cc1cc2oc(=O)cc(C)c2cc1NC(=O)CCl,-16%,6%,33%,13µM*,3%
CCN(CC)C(=O)c1sc(NC(=O)c2nc3ncccn3n2)c(C(=O)OC)c1C,nt,nt,nt,-1%,-1%
CCSc1nnc(NC(=O)c2nc(S(=O)(=O)Cc3ccc(F)cc3)ncc2Cl)s1,-24%,69%,4%,35µM*,-3%
c1ccc(Cn2c(-c3ccco3)nc3nc4ccccc4nc32)cc1,36%,-17%,-5%,?,-19%
O=C(NC(=S)Nc1ccc(Br)c(Cl)c1)C1CC1,-39%,30%,4%,0%,?
CCc1ccc(NC(=O)CSc2nc(C)cc(COC)c2C#N)cc1,nt,nt,nt,-1%,-1%
CCOc1ccc(C(=O)Nc2ccc(CN3CCOCC3)cc2)cc1Br,87%,3%,-21%,-1%,-16%
Cc1cccc(OCCn2nnc3sc4c(c3c2=O)CCCC4)c1,nt,nt,nt,2%,-1%
CC1(C)CC(=O)C(N=Nc2cc(C(F)(F)F)ccc2Cl)=C(O)C1,-1%[11.4 µM],-22%,12%,-1%,?
CCOc1ccccc1N1C(=O)CC(N(O)c2ccccc2)C1=O (stereo not given),-16%,-18%,-2%,?,?
CC1=C(C(=O)Nc2cccnc2)C(c2ccccc2Cl)n2nc(-c3ccccc3)nc2N1 (stereo not given),nt,nt,nt,0%,26%
Cc1cc2n(c1)CCn1c(C)ccc1-2,82%,nt,nt,45µM*,-11%
COc1cccc(C2CC(c3ccc(F)cc3)Nc3nc(N)nn32)c1 (stereo not given),40µM*,-4%,5%,1%,-12%
CSc1ccccc1OCc1cc(C(=O)N(C)Cc2ccc3nsnc3c2)no1,3%,-14%,-11%,0%,-8%
CCc1ccc(N2C(=O)CC(N3CCC(C(=O)OC)CC3)C2=O)cc1 (stereo not given),-27%,-3%,10µM*,56µM*,-12%
CC1CCN(S(=O)(=O)c2cccc(C(=O)NCc3ccco3)c2)CC1,-9%,0%,2%,5%,-9%
Nc1nc(N2CCN(C(=O)c3ccco3)CC2)nc2ccccc12,-28%,-8%,-8%,-7%,-8%
COc1ccc(C(=O)Oc2cc(C)c(CN3CCOCC3)cc2C)cc1OC,-1%,-4%,4%,40µM*,0%
CC1CCc2c(sc(NC(=O)Cn3nc(C(=O)O)c4ccccc4c3=O)c2C#N)C1 (stereo not given),-30%,-3%,14%,28µM*,?
O=S(=O)(c1cnc(Cl)c(Cl)c1)N1CCc2ccccc21,-25%,24%,30%,4µM*,11%
C/C(=C\c1ccccc1F)C1Nc2cccc3cccc(c23)N1,-29%,nt,nt,?,3%
